# Measurements as given in paper PMC4336329 (PLoS ONE, 2015).
# In all, about 310,000 compounds went through this assay and about 14,000 (4.5%) showed an effect of 50% or more. Effects have a minus sign here. Only a selection was taken, and strong results are over-represented in it overall.
# Biological target: human ether-à-go-go-related gene (hERG) potassium channel (human, UniProt Q12809)
# Experiment: primary screen, population patch clamp on CHO cells stably expressing hERG; higher = less effect of the substance
# 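Also: peak tail current of the secondary pulse compared with the same well before compound.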
# Chain of human ether-à-go-go-related gene (hERG) potassium channel (Q12809 whole entry, looked up): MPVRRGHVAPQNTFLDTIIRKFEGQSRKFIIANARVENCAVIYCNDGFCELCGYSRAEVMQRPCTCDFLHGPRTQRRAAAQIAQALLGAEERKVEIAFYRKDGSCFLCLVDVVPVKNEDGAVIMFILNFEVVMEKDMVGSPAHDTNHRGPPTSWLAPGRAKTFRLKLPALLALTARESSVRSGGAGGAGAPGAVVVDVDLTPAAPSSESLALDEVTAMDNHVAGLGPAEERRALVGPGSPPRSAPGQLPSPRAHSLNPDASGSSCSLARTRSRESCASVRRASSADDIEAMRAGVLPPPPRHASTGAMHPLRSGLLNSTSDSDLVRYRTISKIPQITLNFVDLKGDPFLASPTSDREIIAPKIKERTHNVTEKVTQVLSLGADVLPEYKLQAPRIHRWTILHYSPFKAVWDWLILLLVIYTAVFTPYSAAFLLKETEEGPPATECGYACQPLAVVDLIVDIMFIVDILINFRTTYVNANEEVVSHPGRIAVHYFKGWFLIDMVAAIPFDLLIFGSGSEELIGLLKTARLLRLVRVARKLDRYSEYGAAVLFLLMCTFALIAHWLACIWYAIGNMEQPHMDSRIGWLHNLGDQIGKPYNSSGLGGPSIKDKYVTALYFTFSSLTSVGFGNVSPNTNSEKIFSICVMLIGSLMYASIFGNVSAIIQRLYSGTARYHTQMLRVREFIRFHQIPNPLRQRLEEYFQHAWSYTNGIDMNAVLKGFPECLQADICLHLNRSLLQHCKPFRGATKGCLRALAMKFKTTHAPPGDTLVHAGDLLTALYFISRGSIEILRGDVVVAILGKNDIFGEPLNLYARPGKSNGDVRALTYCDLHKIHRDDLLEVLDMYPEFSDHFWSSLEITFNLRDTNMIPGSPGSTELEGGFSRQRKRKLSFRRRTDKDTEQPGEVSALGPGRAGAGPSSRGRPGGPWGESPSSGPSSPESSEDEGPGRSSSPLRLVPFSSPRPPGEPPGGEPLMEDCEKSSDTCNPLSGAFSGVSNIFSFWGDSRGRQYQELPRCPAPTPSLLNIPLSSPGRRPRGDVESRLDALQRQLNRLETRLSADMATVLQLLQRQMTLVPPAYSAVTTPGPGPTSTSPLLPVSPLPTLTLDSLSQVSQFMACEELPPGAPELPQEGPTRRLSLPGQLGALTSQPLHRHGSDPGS
row,Structure (SMILES),"hERG current change (%, negative = inhibition) at 10uM [%]"
1,Cc1cc(NC(=O)CSc2nc(CC(C)(C)C)nc3c2c(=O)n(C)c(=O)n3C)no1,4.05
2,COc1ccccc1CNC(=O)CCS(=O)(=O)c1ccc2c(c1)CC(C)N2C(=O)C1CC1 (stereo not drawn),15
3,O=C(C1CCN(S(=O)(=O)c2cccnc2)CC1)N1CCN(c2cccc(Cl)c2)CC1,-31.5
4,O=c1c2ccccc2nc(SCc2ccncc2)n1CC1CCCO1 (stereo not drawn),-54
5,CCN(CC)c1ccc(NC(=O)Cn2cc3c(n2)CCC(C)C3)c(C)c1 (stereo not drawn),-3.35
6,COc1ccccc1N1CCN(C(=O)c2cc(-c3cccs3)on2)CC1,-22.7
7,CC(C)C(NS(=O)(=O)c1cccs1)C(=O)NCc1ccccc1Cl (stereo not drawn),0.166
8,CC1CC(C)CN(C(=S)Nc2ccc(SC(F)F)cc2)C1 (stereo not drawn),-51.8
9,CN(C)CCNC(=O)c1cc(Sc2ccc(F)cc2)nc2ccccc12,-72.5
10,Cc1ccc(S(=O)(=O)CCNC(=O)Cc2ccccc2)cc1,26.9
11,Cc1ccc(OCC(=O)N(Cc2cccs2)C2CCS(=O)(=O)C2)cc1 (stereo not drawn),-8.3
12,COc1ccc(N2CCN(c3ncnc4scc(-c5ccccc5)c34)CC2)cc1,18.6
13,OCC1(CCc2ccccc2)CCN(Cc2cccn2-c2cccnc2)CC1,-49.4
14,c1ccc(OCCCCN2CCCCC2)cc1,1.35
15,Cc1occc1C(=O)NNS(=O)(=O)c1ccc(Cl)cc1,7.64
16,CC(=O)Nc1ccc(CN2CCN(CCc3ccccc3)C(CCO)C2)cc1 (stereo not drawn),-51.8
17,O=C(Cn1nc(Cl)nc1Cl)c1ccc([N+](=O)[O-])cc1,1.69
18,COc1ccc(-c2cc(C(=O)N3CCN(c4ccccc4)CC3)c3ccccc3n2)cc1,5.37
19,O=C(Nc1ccccc1C(=O)NCc1cccnc1)c1cccc([N+](=O)[O-])c1,-1.36
20,COC(=O)CSc1nnc(-c2ccco2)n1-c1ccc(C)cc1,-24.2
21,C=CCNc1nc(C(=O)OCC)nc2ccccc12,11.1
22,CC(C)N1CCN(Cc2ccc3nsnc3c2)CC1CCO (stereo not drawn),8.66

row,Structure (SMILES),"hERG current change (%, negative = inhibition) at 10uM [%]"
1,COc1ccc(CC(=O)NC(C)CCc2ccccc2)cc1 (stereo not drawn),5.43
2,O=C(NCc1cccnc1)C1CCCN(S(=O)(=O)c2ccc(Br)cc2)C1 (stereo not drawn),-41.6
3,COc1ccc(N2CCN(Cc3nc4c(c(=O)n(C)c(=O)n4C)n3Cc3cccc(C)c3)CC2)cc1,-52.3
4,COc1ccc(CN2CCCC(C(=O)Nc3cccc(-n4cnnn4)c3)C2)c(C)c1C (stereo not drawn),-62.7
5,Cc1cccc(CSCCNC(=O)CSCc2ccc([N+](=O)[O-])cc2)c1,-47.8
6,CCOCCCNC(=S)N1CCN(C(=O)C(=O)Nc2ccc(C(=O)OC)cc2)CC1,-40.6
7,CCOC(=O)CSc1nnc([C@H](Cc2ccccc2)NC(=O)OC(C)(C)C)o1,-14.3
8,Cc1ccccc1C1c2[nH]c3ccccc3c2CCN1CCCn1cccn1 (stereo not drawn),-20.3
9,O=C(COc1ccc(F)cc1)N(Cc1ccc(Cl)cc1)C1CCS(=O)(=O)C1 (stereo not drawn),-38.7
10,N#CCCN1CCN(S(=O)(=O)c2ccc(S(=O)(=O)N3CCCC3)cc2)CC1,4.66
11,Cc1cccc(C)c1OCc1cc(C(=O)N(Cc2nccn2C)C(C)C)no1,-5.91
12,CCCCn1c(N)c(N(CC(C)C)C(=O)CCCc2cccs2)c(=O)[nH]c1=O,-9.44
13,COc1ccc(CC2(CO)CCN(Cc3ccc(OC(F)(F)F)cc3)CC2)cc1,-75.1
14,COc1cc(NC(=O)COC(=O)Cc2ccc(-c3ccccc3)cc2)cc(OC)c1,3.6
15,O=C(c1ccc(Br)s1)N1CCN(Cc2ccc3c(c2)OCO3)CC1,-36.3
16,O=C(CSc1nc2cccnc2n1Cc1ccccc1)N1CCCC1,-63.7
17,CC(C)CC(=O)Nc1nnc(S(=O)(=O)N2CCCCCC2)s1,-15
18,CCc1nn(CCCC(=O)NCc2cc(Br)ccc2OC)c(=O)c2cc3occc3n12,-2.73
19,CC1CCCC(C)N1C(=C(Cl)Cl)C(=C1SCCS1)[N+](=O)[O-] (stereo not drawn),16.7
20,CCn1c(SCc2c(Cl)cccc2Cl)nnc1-c1nn(-c2ccccc2)ccc1=O,-66.1
21,Cc1ccc(S(=O)(=O)N(CC(=O)N2CCC(C)CC2)c2cccc(C)c2)cc1,-55.1
22,O=C(Nc1cc([N+](=O)[O-])ccc1N1CCCC1)c1ccco1,-34.5

row,Structure (SMILES),"hERG current change (%, negative = inhibition) at 10uM [%]"
1,Cc1nc(Cc2nnc(SCC(=O)N(C)c3ccccc3)o2)cs1,15.9
2,Cc1cccn2c(=O)c3cc(S(=O)(=O)c4ccccc4)c(=N)n(CC4CCCO4)c3nc12 (stereo not drawn),-15.3
3,CCOC(=O)C(C)On1c(-c2ccccc2)nc2ccc([N+](=O)[O-])cc21 (stereo not drawn),-51.3
4,O=C(Cn1cnc2ccccc21)N/N=C/C(Br)=C/c1ccccc1,5.98
5,CN1CCN(c2nc(-c3ccccc3Cl)nc3ccccc23)CC1,-73.8
6,CC1CCCC(C)N1NC(=S)Nc1ccc(OC(F)F)cc1 (stereo not drawn),-68.3
7,O=C(CSc1ccc2c(c1)OCCO2)Nc1ccc(Cl)cn1,24.3
8,O=C1COc2ccc(C(=O)COC(=O)CNC(=O)C3CCCCC3)cc2N1,-7.17
9,CC(NCc1cccc(OCc2ccccc2)c1)C(O)c1ccccc1.Cl (stereo not drawn),-50.9
10,O=C(Nc1ccc(-c2csnn2)cc1)C(Cl)(Cl)Cl,17.5
11,Cc1ccc(Nc2nc(-c3c(C)nc4ncccn34)cs2)cc1,-10.4
12,CC1CC(C)CN(CC(=O)Nc2ccc(S(N)(=O)=O)cc2)C1 (stereo not drawn),13.7
13,CCOC(=O)CNC(=O)c1cnc(Nc2ccccc2OC)c2ccccc12,5.33
14,COc1ccc(NC(=O)NCCCN2CCCC2=O)cc1,4.11
15,O=C(NCc1cccnc1)c1sc2ccccc2c1Cl,-28.9
16,N#CCCN(Cc1cccnc1)C(=O)Nc1ccccc1,-3.06
17,COc1cc(C(=O)NNC(=O)CSc2nnc3ccccn23)cc(OC)c1OC,15.4
18,CCCn1c(SCC(=O)c2cc(OC)ccc2OC)nnc1-c1ccco1,-12.5
19,O=C(CNC(=O)C1COc2ccccc2O1)N/N=C\c1ccc(Br)cc1 (stereo not drawn),-20.1
20,O=C(NC(=S)N1CCN(c2ccc([N+](=O)[O-])cc2)CC1)c1ccccc1F,-25.8
21,COc1ccc2[nH]c(=O)c(CN(CC3CCCO3)C(=O)Nc3ccccc3)cc2c1 (stereo not drawn),-2.72
22,O=C(CN(Cc1ccco1)C(=O)c1cc(=O)[nH]c2ccccc12)Nc1ccccc1C(F)(F)F,-12

row,Structure (SMILES),"hERG current change (%, negative = inhibition) at 10uM [%]"
1,O=c1c2cccc3c2c(nn1CN1CCOCC1)-c1ccccc1-3,-11.5
2,Cc1cccc(NC(=O)c2oc3c(c2C)C(=O)CC(C)(C)C3)n1,-14.9
3,Cc1ccc(Cn2c(C3CCCN3c3nc(C)cs3)nc3cc(C(F)(F)F)ccc32)cc1 (stereo not drawn),0.159
4,Cc1ccccc1NC(=O)Cn1c(NCC(C)O)nc2ccccc21 (stereo not drawn),-2.11
5,COc1ccc(S(=O)(=O)NCc2ccccn2)c(C)c1C,0.26
6,CN(C)CCN(C(=O)c1ccc(C(=O)c2ccccc2)cc1)c1nc2cc3c(cc2s1)OCO3.Cl,3.43
7,Br.CCCCCCCCCCCCn1ccc(=N)cc1,-60.2
8,CCN1C(=O)[C@@H]2[C@@H](c3ccc(SC4CCCCC4)c(OC)c3)N3CCC[C@@]3(C(=O)OC)[C@@H]2C1=O.O=C(O)C(F)(F)F,-56
9,COc1ccc(CNC(=O)C2CCCN(c3ncnc4c3nc3n4CCCCC3)C2)cc1 (stereo not drawn),-37.6
10,CCC(=O)N1CCN(c2ccc(Cl)cc2NC(=S)NC(=O)c2ccco2)CC1,-0.88
11,CC1CN(c2ccc([N+](=O)[O-])nc2)CC(C)O1 (stereo not drawn),-21.6
12,Cc1nc(-c2cccc(S(=O)(=O)N3CCOCC3)c2)cs1,-2.11
13,CC(C)(C)C1c2[nH]c3ccccc3c2CCN1CCCn1cccn1 (stereo not drawn),-19.5
14,CC(C(=O)c1ccccc1)n1cnc2ccccc2c1=O (stereo not drawn),-2.46
15,Cc1ccccc1-c1nc(CS(=O)CC(=O)NCc2ccccc2)c(C)o1 (stereo not drawn),-21
16,CCN1C(C(=O)Nc2cc(C)on2)=C(O)c2ccccc2S1(=O)=O,24.7
17,CCOc1ccc(/C=C2\SC(=S)N(NC(=O)c3ccncc3)C2=O)cc1OC,16.9
18,CC(=O)N1CC(C)Oc2ccc(S(=O)(=O)Nc3ccc(Cl)cn3)cc21 (stereo not drawn),3.04
19,CCOC(=O)Nc1c(O)ccc2oc(C)c(-c3ccccc3)c12,-1.49
20,O=C(Nc1cccc(Cl)c1)c1cc([N+](=O)[O-])ccc1N1CCN(CCO)CC1,-53
21,CCOc1ccccc1CN1CCC(n2nccc2NC(=O)CCCc2ccccc2)CC1,-83.7
